# Measured values from PubChem BioAssay AID624133 (Broad Institute, 2012).
# The campaign covered roughly 1,600 compounds. About 1,300 (81%) were called active. How the calls were made is not given here. The set was probably picked from earlier hits. The list is a sample of the results. Entries with a potency or affinity are not part of this list.
# Assay: control 3'UTR Renilla luciferase suppression, dose response, counter-screen for Shn3 inhibitor project, cell-based, Clone20-Shn3RL, cherry-picked (AID 624133);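 further: 0% = neutral control wells and -100% = positive control wells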
# Conditions: Clone20-Shn3RL cells, Renilla luciferase luminescence, 24 h; at 35 µM (top of the series) unless noted
row,SMILES,"activity change, negative = inhibition [%]"
1,CCOC(=O)C1CCN(c2cc3c(cc2NC(=O)c2ccccc2Br)n(C)c(=O)n3C)CC1,-4.54
2,COc1ccc(NC(=O)CCOc2cc(C)ccc2C)cc1S(=O)(=O)N1CCCCC1,267
3,COc1cc(OC)cc(C(=O)OCC(=O)Nc2ccc(F)cc2F)c1,11.1
4,CCOc1ccc(Br)cc1C1=CC(=O)C[C@H](c2ccc(OC)cc2)C1,133
5,COc1ccc(-c2cc3nc(C)n(N)c(=O)c3s2)cc1,13
6,CCSc1nnc(NC(=O)c2nc(S(=O)(=O)Cc3ccc(F)cc3)ncc2Cl)s1,-75
7,c1ccc(-c2cc(CSc3nc4ccccc4[nH]3)on2)cc1,-121
8,COc1ccccc1-n1c(SCC(=O)Nc2cc(C)on2)nc2c(c1=O)SCC2,58.3
9,CSCCC(NC(=O)c1ccccc1)C(=O)OCC(=O)N(C)CCC#N (centres undefined),16.7
10,CN(CC(=O)Nc1ccccc1Cl)C(=O)c1cccc(S(=O)(=O)N2CCN(c3ccccc3)CC2)c1,-11.9
11,Cc1cc(C(=O)COc2cccnc2[N+](=O)[O-])c(C)n1-c1ccccc1,-74.4
12,CNS(=O)(=O)c1cccc(C(=O)OCc2cc(C(C)=O)ccc2OC)c1,329
13,COc1ccc(OC)c(NC(=O)c2cc(-c3cc(F)ccc3OCC3CCCO3)n[nH]2)c1 (centres undefined),26.4
14,Cc1ccccc1N/C(=N/S(=O)(=O)c1ccccc1)c1ccc(F)cc1,55.6
15,CCC12CN(S(=O)(=O)c3ccc(C)cc3)CC(CC)(CN(S(=O)(=O)c3ccc(C)cc3)C1)C2=O,154
16,COc1ccc(C(O)c2nc(-c3cccc(F)c3)cs2)cc1 (centres undefined),45.8
17,O=C(c1n[nH]c(=O)c2ccccc12)N1CCN(C2c3ccccc3-c3ccccc32)CC1,-59.1
18,CCOc1ccc(NS(=O)(=O)c2cc(C(=O)NCCN3CCOCC3)ccc2C)cc1,360
19,Cc1ccc(NC(=O)NCCCN2CCOCC2)cc1,-95.8
20,O=C(Cc1ccccc1)NCCS(=O)c1ccc(Cl)cc1 (centres undefined),58.3
21,CC(C)(CNC(=O)c1ccc(Cl)c(S(=O)(=O)N2CCc3ccccc3C2)c1)N1CCOCC1,-44.4
22,CCN(CC)S(=O)(=O)c1ccc(N2CCOCC2)c(NC(=O)c2nn(C(C)C)c(=O)c3ccccc23)c1,-4.17
23,Cc1ccc(OC(=O)CCC(=O)Oc2ccc(C)cc2C)c(C)c1,70.8
24,CC(C)C[C@@H](CO)N(Cc1ccccc1)S(=O)(=O)N(Cc1ccccc1)[C@H](CO)CC(C)C,-80
25,O=C(Nc1ccccc1)Nc1cc(OCC(F)(F)F)cc(OCC(F)(F)F)c1,0
26,O=C(NCCCn1ccnc1)C(=O)NCC1OCCCN1S(=O)(=O)c1ccccc1 (centres undefined),8.33

row,SMILES,"activity change, negative = inhibition [%]"
1,CC(=O)N1CCOc2cc(S(=O)(=O)NCc3ccc(F)cc3)c(C)cc21,179
2,Cc1ccc(S(=O)(=O)NCc2ccncc2)cc1C,25
3,Cc1cc(S(=O)(=O)NCc2ccncc2)c(C)cc1Br,275
4,COCc1nn2c(N)c(C#N)cnc2c1-c1ccccc1,16.7
5,CC(=O)OCC(=O)[C@@]1(O)CC[C@H]2[C@@H]3CCC4=CC(=O)CC[C@]4(C)[C@H]3C(=O)C[C@@]21C,12.2
6,CC(NNC(=S)N1CCN(c2ccccn2)CC1)c1nccc2ccccc12 (centres undefined),300
7,Cc1c(C)c2ccc(OCC(=O)Nc3ccccn3)c(C)c2oc1=O,107
8,Cc1ccc(S(=O)(=O)NCCc2cc3ccc(C)cc3[nH]c2=O)cc1,33.6
9,Cc1cc(C(=O)COC(=O)c2ccccc2O)c(C)n1Cc1cccs1,-4.54
10,CN=C1c2cc3cc(OC)ccc3n2CCN1Cc1ccccc1,64.3
11,COc1ccc(OC)c(NC(=O)CN(Cc2ccc(F)cc2)C2CCCCC2)c1,-40
12,CC(C)(C)c1nc(NCCN2CCOCC2)c2nnn(Cc3ccccc3Cl)c2n1,-45.5
13,CCC(C)[C@H]1CNC(=S)N1CCc1cc(C(F)(F)F)cc(C(F)(F)F)c1 (some centres undefined),177
14,CCN(CC)C(=O)C1CCCN(c2ccc([N+](=O)[O-])cc2[N+](=O)[O-])C1 (centres undefined),58.3
15,C[C@]12CC[C@H](O)CC1=CCC1C2CC[C@@]2(C)C1CCC21OCCO1 (some centres undefined),16.7
16,Cc1cc(-n2c(C)cc(C(=O)CSc3nncn3C)c2C)no1,-18.2
17,CCOc1ccc2nc(SC3CC(=O)N(c4ccc(C)cc4)C3=O)sc2c1 (centres undefined),30
18,Cc1ccc(CNC(=O)c2ccc3c(=O)c(O)c(-c4ccc(C)cc4)[nH]c3c2)cc1,-14.3
19,CCc1c(O)nc(SCC(=O)Nc2ccccc2)n(-c2ccccc2)c1=O,80
20,CN(C(=O)CSc1nc(-c2cccs2)nc2ccccc12)C1CCS(=O)(=O)C1 (centres undefined),-119
21,CCN(CC)Cc1c(O)ccc2c1O/C(=C\C=C\c1ccccc1)C2=O,60
22,O=C(NCCc1ccccc1)c1ccc2c(c1)OCCO2,-2.38
23,COc1ccc2c(c1OC)C(=O)N1c3ccccc3C(=O)N(c3ccccc3F)C21 (centres undefined),87.5
24,CSc1nnc(-c2ccco2)n1-c1ccccc1,31.8
25,CC(C)N1CCN(c2ccc(OCC3COC(Cn4cncn4)(c4ccc(Cl)cc4Cl)O3)cc2)CC1 (centres undefined),0
26,COc1c(CC=C(C)C)cc(C2CC(=O)c3c(O)cc(O)cc3O2)cc1CC=C(C)C (centres undefined),50

row,SMILES,"activity change, negative = inhibition [%]"
1,Nc1nc(N)c2cc(S(=O)(=O)c3ccc4ccccc4c3)ccc2n1,16.7
2,C[C@@H]1CN([C@H](C)CO)C(=O)CCCn2nncc2CO[C@H]1CN(C)S(=O)(=O)c1ccc2c(c1)OCCCO2,-47.9
3,O=C(NCCNC(=O)Oc1cccc2ccccc12)Oc1cccc2ccccc12,41.7
4,COc1cc(OC)c(OC)cc1CCC(C)NCCC(c1ccccc1)c1ccccc1 (centres undefined),-33.3
5,Cc1ccc(C)c(N2CCN(S(=O)(=O)c3ccc4[nH]c(=O)ccc4c3)CC2)c1,4.54
6,CC1(Cc2ccc(OC(F)(F)F)cc2)C(=O)Nc2c(Cl)ccc(Cl)c21 (centres undefined),30
7,Cc1csc(=O)n1CC(=O)OCC(=O)c1c(N)n(C)c(=O)n(C)c1=O,10
8,COc1ccc(CC(=O)Nc2ccncc2Cl)cc1,-54.2
9,O=[N+]([O-])c1cccc(S(=O)(=O)NCc2ccncc2)c1,14.3
10,NS(=O)(=O)c1ccc(CNC(=S)NC(=O)c2ccco2)cc1,40.3
11,c1ccc(-c2noc(-c3ccc4ccccc4c3)n2)nc1,-2.38
12,Cc1ccc(-c2nc(-c3ccccn3)no2)cc1,-90.9
13,CCOC(=O)c1c(NC(=O)c2nn(CC)cc2Br)sc(C)c1C,16.7
14,CN(C)c1ccc(/C=C/c2ccc3ccccc3n2)cc1,117
15,Fc1ccccc1N1CCN(Cc2nc(-c3ccccc3)no2)CC1,-87.1
16,O=C(Nc1ccc([N+](=O)[O-])cc1)C(=O)Nc1cccc(C(=O)O)c1,43.3
17,COc1ccc(NS(=O)(=O)c2ccc(-c3cnc(C4CC4)o3)cc2)cc1OC,40
18,Cc1oc(=O)c(NC(=O)c2ccc(Cl)cc2)cc1C(=O)c1ccccc1,-75
19,O=C(CN1C(=O)c2ccccc2S1(=O)=O)c1ccc2c(c1)OCCCO2,-16.7
20,O=C(CN1C(=O)c2ccccc2S1(=O)=O)c1ccc(Cl)cc1Cl,-103
21,CC1CCN(C(=O)c2ccc(N3C(=O)C4CCC(C)CC4C3=O)cc2)CC1 (centres undefined),27.8
22,CCN(CC)C(=O)[C@H]1C[C@H](CC(=O)NC/C=C(\C)CCC=C(C)C)C(=O)N2CCc3c([nH]c4cc(CCC(=O)N(C)C)ccc34)[C@]12C,-16.7
23,COc1ccc(C(=O)NNC(=O)c2cccc(S(=O)(=O)N3CCOCC3)c2)cc1,19.6
24,O=C(Nc1nc(-c2ccccc2)cs1)C1CCCCN1S(=O)(=O)c1ccccc1 (centres undefined),-104
25,O=C(O)C1(Nc2ccccc2Cl)CCCC1,-15
26,Cc1cc(C(=O)Cn2cnc3cc(F)ccc3c2=O)c(C)n1C1CC1,-16.7

row,SMILES,"activity change, negative = inhibition [%]"
1,Cc1ccc(C(=O)Nc2ccc3c(c2)C(=O)N(CC2CCCO2)C3=O)cc1 (centres undefined),80
2,CC(C)NCC(O)COc1cccc2ccccc12 (centres undefined),-29
3,COc1ccc(S(=O)(=O)N2CCOCC2)cc1NC(=O)COC(=O)CC1CC2CCC1C2 (centres undefined),50
4,COc1cc(NS(=O)(=O)c2ccc(C)cc2C)cc(OC)c1OC,-27.3
5,CCCC(c1nnnn1Cc1ccc(OC)cc1)N1CCN(c2ccccc2)CC1 (centres undefined),117
6,C=CCOC(=O)C1=C(C)N=C2SCCC(=O)N2C1c1cccs1 (centres undefined),-29.2
7,CCO[C@@H]1OC(C(=O)NC2CC2)=C[C@H](c2coc3ccccc3c2=O)[C@H]1CCCO,120
8,Cc1ccc(S(=O)(=O)N2CCCCC2)cc1NS(=O)(=O)c1ccccc1F,200
9,COc1ccccc1C(=O)Nc1nc2ccccc2[nH]1,43.3
10,COc1ccc(N(C)C(=O)c2ccc3snnc3c2)cc1,-52.1
11,CN(C)c1ccc(/C=C/c2nc3ccccc3s2)cc1,27.8
12,O=C1CCc2cccc(O)c2N1,-23.2
13,Cc1c(CCOC(=O)CC23CC4CC(CC(C4)C2)C3)sc[n+]1CC(=O)c1ccc(Br)cc1,-59.3
14,CN(C)CCN1C(=O)c2cccc3cc([N+](=O)[O-])cc(c23)C1=O,310
15,CSc1cccc(NC(=O)N2CCCC(CNS(=O)(=O)Cc3ccccc3)C2)c1 (centres undefined),62.5
16,CCN(CC)c1ccc2c(c1)oc(=O)c1c(Cl)cc(=O)oc12,-33.3
17,Cc1cccc(N2CCN(C(=S)Nc3ccc4nc(N5CCN(C)CC5)cc(C)c4c3)CC2)c1C,22.7
18,O=c1c2ccccc2c(C=Nc2ccccc2O)c(O)n1-c1nccs1,-2.5
19,Cc1ccc(-c2cn3cc(C)ccc3n2)cc1,10
20,CC(C)CC(NC(=O)c1ccc(Cl)cc1)C(=O)OCC(=O)c1ccc2c(c1)NC(=O)CO2 (centres undefined),-16.7
21,CN1CCN(c2ccc(-c3ccc4ccccc4n3)cc2)CC1,-31.9
22,CC(C)(C)n1nnnc1C(c1cccs1)N1CCCC2(CCCCC2)C1 (centres undefined),54.2
23,O=C(CSc1nc(C(F)(F)F)cc(=O)[nH]1)N1CCCC1,231
24,CC(=O)N(CCc1ccccc1)c1ccc2c(c1)C1CC2CCN1C(=O)OCc1ccccc1 (centres undefined),-90.9
25,COc1ccc(NS(=O)(=O)c2ccc(N3CCOCC3)c(N)c2)cc1,-21.1
26,COc1ccc(NS(=O)(=O)c2cccc(NC(=O)c3ccc(S(=O)(=O)N4CCCCCC4)cc3)c2)cc1,11.9
